Test results reported in ChEMBL document CHEMBL1961873, “Compounds: GSK PKIS; Assays: Nanosyn kinase panel” (2012).

Columns and labels:
[1] = target: Sphingosine kinase 1 (Homo sapiens) (UniProt Q9NYA1); details: at 1 µM;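 also: mean SPHK1 inhibition value reported from the GSK PKIS kinase panel screen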
[2] = target: T1, Sphingosine kinase 2 (Homo sapiens) (UniProt Q9NRA0); details: at 0.1 µM
T1 sequence (whole entry): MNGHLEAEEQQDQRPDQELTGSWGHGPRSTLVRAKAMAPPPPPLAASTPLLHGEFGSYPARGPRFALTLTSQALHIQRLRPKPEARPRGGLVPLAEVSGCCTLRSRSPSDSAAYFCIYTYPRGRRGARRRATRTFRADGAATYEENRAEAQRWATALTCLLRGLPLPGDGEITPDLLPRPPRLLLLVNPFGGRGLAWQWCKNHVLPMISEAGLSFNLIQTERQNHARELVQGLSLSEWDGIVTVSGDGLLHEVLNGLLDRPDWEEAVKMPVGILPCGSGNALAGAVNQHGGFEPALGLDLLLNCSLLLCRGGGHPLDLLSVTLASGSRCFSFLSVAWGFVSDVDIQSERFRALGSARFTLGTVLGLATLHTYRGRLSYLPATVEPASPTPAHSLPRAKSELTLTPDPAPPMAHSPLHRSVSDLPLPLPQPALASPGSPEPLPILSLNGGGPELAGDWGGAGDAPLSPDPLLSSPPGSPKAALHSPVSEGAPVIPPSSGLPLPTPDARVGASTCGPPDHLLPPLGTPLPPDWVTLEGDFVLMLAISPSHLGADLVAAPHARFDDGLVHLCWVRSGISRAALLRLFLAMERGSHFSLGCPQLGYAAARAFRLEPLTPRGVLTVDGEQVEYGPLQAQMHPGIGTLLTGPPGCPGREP

[3] = target: T1, Sphingosine kinase 2 (Homo sapiens); details: at 1 µM
[4] = target: Casein kinase II subunit alpha (Homo sapiens) (UniProt P68400); details: at 0.1 µM
[5] = target: Casein kinase II subunit alpha (Homo sapiens) (UniProt P68400); details: at 1 µM
[6] = target: T2, Inhibitor of nuclear factor kappa-B kinase subunit alpha (Homo sapiens) (UniProt O15111); details: at 0.1 µM
T2 sequence (whole entry): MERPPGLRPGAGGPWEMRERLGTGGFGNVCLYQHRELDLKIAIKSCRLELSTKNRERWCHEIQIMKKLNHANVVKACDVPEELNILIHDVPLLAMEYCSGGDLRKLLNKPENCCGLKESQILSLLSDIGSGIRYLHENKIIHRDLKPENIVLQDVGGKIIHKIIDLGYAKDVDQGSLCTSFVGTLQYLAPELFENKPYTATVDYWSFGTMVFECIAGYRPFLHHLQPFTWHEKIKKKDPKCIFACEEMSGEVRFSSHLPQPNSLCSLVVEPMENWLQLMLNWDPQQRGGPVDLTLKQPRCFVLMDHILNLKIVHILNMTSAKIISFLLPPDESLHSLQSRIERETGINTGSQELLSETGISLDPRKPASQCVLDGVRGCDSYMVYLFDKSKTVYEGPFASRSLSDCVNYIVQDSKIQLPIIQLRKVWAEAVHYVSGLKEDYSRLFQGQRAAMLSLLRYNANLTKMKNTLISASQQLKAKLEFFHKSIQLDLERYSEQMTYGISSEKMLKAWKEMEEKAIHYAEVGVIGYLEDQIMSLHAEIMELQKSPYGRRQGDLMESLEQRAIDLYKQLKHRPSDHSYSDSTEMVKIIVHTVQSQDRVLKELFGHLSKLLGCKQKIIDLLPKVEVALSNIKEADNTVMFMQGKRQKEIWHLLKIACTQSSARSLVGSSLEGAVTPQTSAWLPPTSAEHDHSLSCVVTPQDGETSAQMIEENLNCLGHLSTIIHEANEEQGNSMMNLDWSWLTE

[7] = target: T2, Inhibitor of nuclear factor kappa-B kinase subunit alpha (Homo sapiens); details: at 1 µM
[8] = target: T3, Inhibitor of nuclear factor kappa-B kinase subunit beta (Homo sapiens) (UniProt O14920); details: at 0.1 µM
T3 sequence (whole entry): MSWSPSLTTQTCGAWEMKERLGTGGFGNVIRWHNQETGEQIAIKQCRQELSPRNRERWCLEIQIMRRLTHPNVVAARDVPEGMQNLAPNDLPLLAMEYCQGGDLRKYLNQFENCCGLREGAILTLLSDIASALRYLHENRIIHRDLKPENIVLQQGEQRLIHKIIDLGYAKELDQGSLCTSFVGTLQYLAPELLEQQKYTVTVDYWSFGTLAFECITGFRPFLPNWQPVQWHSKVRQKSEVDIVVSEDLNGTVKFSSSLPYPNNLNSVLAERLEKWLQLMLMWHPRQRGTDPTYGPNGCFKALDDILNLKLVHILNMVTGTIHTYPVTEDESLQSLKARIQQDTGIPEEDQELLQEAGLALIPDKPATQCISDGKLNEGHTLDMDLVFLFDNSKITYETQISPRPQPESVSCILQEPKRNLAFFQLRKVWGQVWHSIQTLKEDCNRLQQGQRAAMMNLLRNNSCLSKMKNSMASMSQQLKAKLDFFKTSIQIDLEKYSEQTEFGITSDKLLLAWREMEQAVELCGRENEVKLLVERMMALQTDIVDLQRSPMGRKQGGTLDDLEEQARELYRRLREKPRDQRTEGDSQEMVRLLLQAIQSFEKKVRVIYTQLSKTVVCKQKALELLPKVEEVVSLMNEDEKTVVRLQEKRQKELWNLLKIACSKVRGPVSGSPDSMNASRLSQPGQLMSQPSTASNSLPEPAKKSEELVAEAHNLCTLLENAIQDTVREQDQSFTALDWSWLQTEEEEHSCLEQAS

[9] = target: T3, Inhibitor of nuclear factor kappa-B kinase subunit beta (Homo sapiens); details: at 1 µM
[10] = target: T4, Inhibitor of nuclear factor kappa-B kinase subunit epsilon (Homo sapiens) (UniProt Q14164); details: at 0.1 µM
T4 sequence (whole entry): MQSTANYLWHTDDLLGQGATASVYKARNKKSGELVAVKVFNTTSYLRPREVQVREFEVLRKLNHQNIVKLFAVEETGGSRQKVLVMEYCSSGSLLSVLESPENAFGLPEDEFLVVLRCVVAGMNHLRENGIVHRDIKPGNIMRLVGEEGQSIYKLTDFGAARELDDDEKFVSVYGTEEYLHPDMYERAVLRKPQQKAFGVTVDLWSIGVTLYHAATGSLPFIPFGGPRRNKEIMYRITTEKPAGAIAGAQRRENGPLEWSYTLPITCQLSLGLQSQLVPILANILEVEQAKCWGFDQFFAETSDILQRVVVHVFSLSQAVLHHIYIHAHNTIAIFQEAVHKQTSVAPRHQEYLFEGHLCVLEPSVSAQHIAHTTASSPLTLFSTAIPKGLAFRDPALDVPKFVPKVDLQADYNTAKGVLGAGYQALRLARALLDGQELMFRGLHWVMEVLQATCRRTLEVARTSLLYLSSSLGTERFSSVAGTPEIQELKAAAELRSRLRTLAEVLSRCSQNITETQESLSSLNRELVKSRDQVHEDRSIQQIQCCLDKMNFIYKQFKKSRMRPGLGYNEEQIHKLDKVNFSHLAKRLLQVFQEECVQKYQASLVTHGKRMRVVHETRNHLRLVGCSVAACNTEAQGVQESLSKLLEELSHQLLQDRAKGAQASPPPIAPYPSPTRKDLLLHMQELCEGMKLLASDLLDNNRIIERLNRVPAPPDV

[11] = target: T4, Inhibitor of nuclear factor kappa-B kinase subunit epsilon (Homo sapiens); details: at 1 µM
[12] = target: T5, Serine/threonine-protein kinase Nek1 (Homo sapiens) (UniProt Q96PY6); details: at 0.1 µM
T5 sequence (whole entry): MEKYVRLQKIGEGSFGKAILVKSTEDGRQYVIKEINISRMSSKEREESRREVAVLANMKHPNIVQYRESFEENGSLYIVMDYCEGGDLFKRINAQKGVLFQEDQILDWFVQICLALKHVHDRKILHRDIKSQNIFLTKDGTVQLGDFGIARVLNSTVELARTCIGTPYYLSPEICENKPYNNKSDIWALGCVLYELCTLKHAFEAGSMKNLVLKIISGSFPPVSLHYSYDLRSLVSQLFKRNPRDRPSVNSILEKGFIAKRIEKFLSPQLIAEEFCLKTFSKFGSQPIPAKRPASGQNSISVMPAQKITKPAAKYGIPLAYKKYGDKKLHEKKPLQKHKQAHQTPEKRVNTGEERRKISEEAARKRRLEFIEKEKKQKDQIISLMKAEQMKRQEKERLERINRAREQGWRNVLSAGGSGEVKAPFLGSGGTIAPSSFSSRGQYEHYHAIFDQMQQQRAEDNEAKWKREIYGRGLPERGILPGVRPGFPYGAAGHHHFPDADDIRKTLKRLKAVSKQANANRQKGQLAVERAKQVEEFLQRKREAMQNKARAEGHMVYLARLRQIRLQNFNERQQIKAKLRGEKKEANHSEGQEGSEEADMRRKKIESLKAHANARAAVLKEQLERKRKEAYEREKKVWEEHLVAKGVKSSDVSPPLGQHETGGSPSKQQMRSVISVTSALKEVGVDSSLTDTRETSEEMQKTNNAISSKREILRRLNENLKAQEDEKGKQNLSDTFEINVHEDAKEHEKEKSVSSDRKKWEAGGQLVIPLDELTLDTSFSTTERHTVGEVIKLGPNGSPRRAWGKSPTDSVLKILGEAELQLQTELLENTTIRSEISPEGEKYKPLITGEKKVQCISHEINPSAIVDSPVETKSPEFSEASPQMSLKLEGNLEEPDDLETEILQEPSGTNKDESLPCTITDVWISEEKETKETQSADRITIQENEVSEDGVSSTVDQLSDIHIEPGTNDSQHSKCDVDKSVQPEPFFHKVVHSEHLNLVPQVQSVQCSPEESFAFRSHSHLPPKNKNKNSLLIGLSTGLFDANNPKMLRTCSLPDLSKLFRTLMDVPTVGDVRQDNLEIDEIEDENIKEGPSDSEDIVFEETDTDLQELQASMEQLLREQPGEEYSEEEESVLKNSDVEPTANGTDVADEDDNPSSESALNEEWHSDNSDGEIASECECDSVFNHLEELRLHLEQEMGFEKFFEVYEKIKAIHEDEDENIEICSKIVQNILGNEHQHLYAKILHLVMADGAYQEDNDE

[13] = target: T5, Serine/threonine-protein kinase Nek1 (Homo sapiens); details: at 1 µM
[14] = target: T6, Serine/threonine-protein kinase Nek2 (Homo sapiens) (UniProt P51955); details: at 0.1 µM
T6 sequence (whole entry): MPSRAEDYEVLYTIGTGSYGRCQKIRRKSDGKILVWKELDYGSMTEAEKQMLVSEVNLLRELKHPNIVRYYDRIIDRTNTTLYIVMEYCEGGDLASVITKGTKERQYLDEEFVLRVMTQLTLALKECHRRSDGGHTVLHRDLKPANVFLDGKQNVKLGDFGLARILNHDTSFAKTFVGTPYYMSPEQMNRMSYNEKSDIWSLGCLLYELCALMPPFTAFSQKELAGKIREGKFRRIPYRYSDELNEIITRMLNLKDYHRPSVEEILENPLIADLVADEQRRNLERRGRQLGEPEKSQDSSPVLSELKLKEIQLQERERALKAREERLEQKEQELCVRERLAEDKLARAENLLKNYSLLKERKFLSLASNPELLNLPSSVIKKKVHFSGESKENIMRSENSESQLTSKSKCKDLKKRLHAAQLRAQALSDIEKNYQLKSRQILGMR

[15] = target: T6, Serine/threonine-protein kinase Nek2 (Homo sapiens); details: at 1 µM
[16] = target: Serine/threonine-protein kinase Nek6 (Homo sapiens) (UniProt Q9HC98); details: at 0.1 µM
[17] = target: Serine/threonine-protein kinase Nek6 (Homo sapiens) (UniProt Q9HC98); details: at 1 µM
[18] = target: Serine/threonine-protein kinase Nek7 (Homo sapiens) (UniProt Q8TDX7); details: at 0.1 µM
[19] = target: Serine/threonine-protein kinase Nek7 (Homo sapiens) (UniProt Q8TDX7); details: at 1 µM
[20] = target: T7, Serine/threonine-protein kinase Nek9 (Homo sapiens) (UniProt Q8TD19); details: at 0.1 µM;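 also: reported value is the mean percent inhibition of NEK9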
T7 sequence (whole entry): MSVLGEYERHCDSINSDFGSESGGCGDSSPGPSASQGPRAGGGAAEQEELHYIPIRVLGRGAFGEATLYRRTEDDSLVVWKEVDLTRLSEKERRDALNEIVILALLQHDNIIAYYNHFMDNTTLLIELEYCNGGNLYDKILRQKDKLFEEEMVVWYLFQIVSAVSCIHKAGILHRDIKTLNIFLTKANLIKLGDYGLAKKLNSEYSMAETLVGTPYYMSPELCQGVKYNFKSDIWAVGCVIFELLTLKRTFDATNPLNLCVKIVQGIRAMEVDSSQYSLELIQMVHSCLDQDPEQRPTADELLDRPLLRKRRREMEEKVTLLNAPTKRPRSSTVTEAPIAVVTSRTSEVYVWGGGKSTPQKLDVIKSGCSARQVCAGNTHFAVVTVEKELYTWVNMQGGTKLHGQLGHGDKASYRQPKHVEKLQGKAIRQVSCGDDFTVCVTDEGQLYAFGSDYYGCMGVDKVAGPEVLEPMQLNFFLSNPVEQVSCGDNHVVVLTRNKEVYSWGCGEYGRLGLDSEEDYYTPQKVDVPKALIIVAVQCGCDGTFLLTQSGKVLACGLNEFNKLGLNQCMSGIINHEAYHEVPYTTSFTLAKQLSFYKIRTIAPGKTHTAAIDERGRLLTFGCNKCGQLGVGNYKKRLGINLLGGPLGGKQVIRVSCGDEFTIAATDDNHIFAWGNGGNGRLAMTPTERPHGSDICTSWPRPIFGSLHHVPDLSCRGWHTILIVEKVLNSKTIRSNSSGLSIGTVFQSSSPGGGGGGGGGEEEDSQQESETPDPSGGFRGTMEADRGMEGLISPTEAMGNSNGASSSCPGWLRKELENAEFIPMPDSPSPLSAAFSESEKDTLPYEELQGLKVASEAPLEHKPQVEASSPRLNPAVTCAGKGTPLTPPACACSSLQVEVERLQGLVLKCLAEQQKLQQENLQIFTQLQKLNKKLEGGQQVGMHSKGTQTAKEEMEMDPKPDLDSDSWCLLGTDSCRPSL

Chain of Serine/threonine-protein kinase Nek6 (Homo sapiens) (Q9HC98 whole entry): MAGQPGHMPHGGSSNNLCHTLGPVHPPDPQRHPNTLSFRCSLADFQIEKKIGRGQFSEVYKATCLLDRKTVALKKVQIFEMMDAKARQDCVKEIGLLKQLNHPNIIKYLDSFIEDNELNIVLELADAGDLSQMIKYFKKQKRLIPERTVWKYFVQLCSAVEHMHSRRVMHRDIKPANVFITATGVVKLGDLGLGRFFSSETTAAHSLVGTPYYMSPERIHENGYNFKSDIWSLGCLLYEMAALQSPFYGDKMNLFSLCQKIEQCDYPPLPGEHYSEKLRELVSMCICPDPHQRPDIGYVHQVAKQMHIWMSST
Chain of Casein kinase II subunit alpha (Homo sapiens) (P68400 whole entry, looked up): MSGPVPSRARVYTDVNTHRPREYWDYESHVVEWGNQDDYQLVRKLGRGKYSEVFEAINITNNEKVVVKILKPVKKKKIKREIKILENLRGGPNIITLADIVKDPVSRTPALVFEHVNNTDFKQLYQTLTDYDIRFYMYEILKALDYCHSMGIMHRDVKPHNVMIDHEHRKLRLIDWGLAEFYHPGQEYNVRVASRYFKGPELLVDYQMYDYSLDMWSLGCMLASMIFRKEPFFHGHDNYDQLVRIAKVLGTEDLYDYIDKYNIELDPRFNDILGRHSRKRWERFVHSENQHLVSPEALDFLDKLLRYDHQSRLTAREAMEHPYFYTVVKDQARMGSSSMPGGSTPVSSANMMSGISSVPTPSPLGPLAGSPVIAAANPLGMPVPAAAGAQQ
Chain of Serine/threonine-protein kinase Nek7 (Homo sapiens) (Q8TDX7 whole entry, looked up): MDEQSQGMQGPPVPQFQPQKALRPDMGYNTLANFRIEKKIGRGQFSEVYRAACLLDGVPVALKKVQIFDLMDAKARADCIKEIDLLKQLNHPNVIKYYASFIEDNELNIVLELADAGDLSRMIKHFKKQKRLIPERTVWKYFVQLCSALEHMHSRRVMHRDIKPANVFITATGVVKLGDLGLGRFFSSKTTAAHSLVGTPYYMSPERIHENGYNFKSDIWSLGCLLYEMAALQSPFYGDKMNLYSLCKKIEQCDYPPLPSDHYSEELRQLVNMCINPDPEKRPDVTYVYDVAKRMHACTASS
Chain of Sphingosine kinase 1 (Homo sapiens) (Q9NYA1 whole entry): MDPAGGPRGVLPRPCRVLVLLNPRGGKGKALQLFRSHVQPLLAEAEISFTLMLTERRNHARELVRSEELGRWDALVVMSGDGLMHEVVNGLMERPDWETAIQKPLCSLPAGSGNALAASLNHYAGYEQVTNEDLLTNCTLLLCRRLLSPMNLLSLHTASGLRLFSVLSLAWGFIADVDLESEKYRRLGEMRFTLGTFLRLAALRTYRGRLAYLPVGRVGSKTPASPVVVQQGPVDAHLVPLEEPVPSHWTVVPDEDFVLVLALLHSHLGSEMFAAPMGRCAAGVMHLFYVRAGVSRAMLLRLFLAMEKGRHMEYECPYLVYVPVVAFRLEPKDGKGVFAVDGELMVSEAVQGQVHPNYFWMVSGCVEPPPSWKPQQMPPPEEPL

Row | SMILES | inhibition [1] [%] | inhibition [2] [%] | inhibition [3] [%] | inhibition [4] [%] | inhibition [5] [%] | inhibition [6] [%] | inhibition [7] [%] | inhibition [8] [%] | inhibition [9] [%] | inhibition [10] [%] | inhibition [11] [%] | inhibition [12] [%] | inhibition [13] [%] | inhibition [14] [%] | inhibition [15] [%] | inhibition [16] [%] | inhibition [17] [%] | inhibition [18] [%] | inhibition [19] [%] | inhibition [20] [%]
1 | CCn1c(-c2nonc2N)nc2cncc(C(=O)N3CC[C@H](N)C3)c21 | -5.44 | 0.23 | -0.8 | 3.78 | 3.7 | 14 | 18.8 | 7.24 | 5.79 | 13.8 | 36.1 | 1.89 | 3.47 | 5.3 | 6.1 | 0.64 | 5.91 | 6.16 | 7.48 | 11.8
2 | CCCN1CCC(Oc2cc(Nc3nc(Nc4cccc(F)c4C(N)=O)c4cc[nH]c4n3)c(OC)cc2Cl)CC1 | 0.63 | -0.36 | 0.09 | 0.96 | 7.7 | -0.06 | -9.18 | -1.77 | -4.88 | -2.26 | -1.68 | 0.59 | 0.62 | -0.38 | 1.09 | 0.14 | -2.04 | -8.48 | 1.7 | -0.6
